Measurements: PubChem BioAssay AID686978 (National Center for Advancing Translational Sciences (NCATS), 2013)
The campaign covered roughly 420,000 compounds. About 64,000 (15%) were called active. Roughly 27% stayed inconclusive and do not appear here. Calls follow the shape of the dose curve; as a rule, active = well fitted inhibition curve with a large enough effect; inconclusive = small, poorly fitted or top-dose-only effect; inactive = flat fitted curve, though single readings scatter. These entries were drawn from the full list. Entries that show only a call come without a potency.

test: qHTS for Inhibitors of human tyrosyl-DNA phosphodiesterase 1 (TDP1): qHTS in cells in absence of CPT; details: DT40 Tdp1-/- hTDP1 cells, no CPT, ATP luminescence, 48 h; activity change, negative = growth inhibition: at 46.2 µM (top of the series); also: nearly all actives have a fitted effect of over 55% in size
Summary of the method: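 A cellular qHTS used chicken DT40 cells lacking endogenous Tdp1 but carrying stably transfected human TDP1. Compounds were applied without camptothecin, and cell growth kinetics were judged by ATP-dependent luminescence after ≥48 hr.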
Potency is read from the fitted curve at half-maximal effect.

Structure (SMILES) | Potency
Cc1c(C(=O)Nc2cccc(-c3nnc4n3CCCCC4)c2)oc2ccccc12 | 16.4 µM (active)
CCC1CN(CCNC(=O)c2ccsc2)Cc2cc(OC)ccc2O1 (configuration not stated) | inactive
O=Cc1cn(CCOc2ccc(F)cc2)c2ccccc12 | 11.6 µM (active)
CC(=O)Nc1ccc(S(=O)(=O)Nc2nccc(/C=C/c3ccccc3F)n2)cc1 | inactive
COC(=O)c1ccc(/C=N/NC(=O)C(=O)N2CCCCCC2)cc1 | inactive
S=c1[nH]nc(NCCc2ccccc2)s1 | inactive
CCCc1ccc(OCC(=O)NNC(=S)NC(=O)c2ccco2)cc1 | 20.6 µM (active)
O=C1NC(=O)C(c2ccc(Cl)cc2)N1 (configuration not stated) | inactive
COc1ccc(NC(=O)c2ccco2)cc1NC(=O)c1ccc(C#N)cc1F | inactive
COc1ccc(NC(=O)CCc2nnc3n(CC(C)C)c(=O)c4ccccc4n23)cc1OC | inactive
COC(=O)Cn1c(=NC(=O)c2cc(OC)c(OC)c(OC)c2)sc2cc(OC)ccc21 | inactive
COC(=O)c1ccc(COC(=O)CNC(=O)c2cccc(OC)c2)o1 | inactive
CCCCN1C(=O)C(=O)N(CC(=O)Nc2cccc(C(C)=O)c2)C1=O | inactive
Nc1nonc1-n1nnc(C(=O)N/N=C/C2CCCCC2)c1-c1ccccc1 | inactive
CCCS(=O)(=O)N1CCN=C1SCc1cccc(F)c1 | inactive
COc1cccc(-c2cccc(NC(=O)C3CCN(C4CCC4)CC3)c2)c1 | inactive
COC(=O)c1c(OCc2ccc(F)cc2)cc(=O)n2c1CCN(Cc1ccc3cccnc3c1)CC2 | inactive
O=C1/C(=C/c2ccc3c(c2)OCO3)CCC/C1=C\c1ccc2c(c1)OCO2 | inactive
Cc1nn(CC(=O)Nc2ccc(C#N)cc2)c(C)c1[N+](=O)[O-] | inactive
Brc1ccc(-c2csc(N/N=C/c3ccc4c(c3)OCO4)n2)cc1 | 8.2 µM (active)
O=C(COC(=O)c1cccc(Cl)c1)NC(=O)NCc1ccccc1 | inactive
CC(=O)c1cccc(NC(=O)Nc2ccc(C)cc2)c1 | inactive
COc1ccc(N2C(=O)C3CCCN3C2c2cccc(OC)c2)cc1 (configuration not stated) | inactive
CN(CCOc1ccccc1)C(=O)c1cc(COc2c(F)cccc2F)on1 | inactive
C=C1C([C@@]2(C)C(OC(C)=O)CC(=O)O[C@@](C)(COC(C)=O)C2CC(=O)OC)C(OC=O)C(OC(=O)C(O)C(C)CC)[C@]2(C)C(c3ccoc3)CC(=O)C12O (some centres not stated) | 4.61 µM (active)
Cc1ccc(C)c(N2CCN(Cc3nnc(-c4ccccc4)o3)CC2)c1 | inactive
COC(=O)c1ccc(NC(=O)CSc2nncc3ccc(OC)c(OC)c23)cc1 | inactive
